PubChem BioAssay (NCATS)
Inconclusive results are not listed. Entries that show only a call come without a potency. A number with no mark means an inactive call. Activity calls are given as the source filed them. The call rests on the fitted dose curve; in most records, active means well fitted cell-killing curve with a large enough effect; inconclusive means small, poorly fitted or top-dose-only effect, or effect the other way; inactive means flat fitted curve, though single readings scatter. Peptide text beside a SMILES is read from it.

How the values were obtained:
Assay in all cases: Primary qHTS to identify gynecologic anti-cancer compounds using libraries of approved drugs and bioactive compounds (AID 1345084); further: nearly all actives have a fitted effect of over 55% in size
CASKI = settings: Gynecologic cancer cell panel viability, ATPlite luminescence, 48 h; series mostly up to 57.5 µM
Summary of the method: (§1)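 Five-concentration response, 48 h; readout is ATP-driven luciferase luminescence.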

Es-2 = settings: Gynecologic cancer cell panel viability, ATPlite luminescence, 48 h; series mostly up to 57.5 µM
Summary of the method: as §1

HeLa = settings: Gynecologic cancer cell panel viability, ATPlite luminescence, 48 h; series mostly up to 57.5 µM
Summary of the method: as §1

Hek293T = settings: Gynecologic cancer cell panel viability, ATPlite luminescence, 48 h, control line for the selectivity index; series mostly up to 57.5 µM
Summary of the method: as §1

JEG-3 = settings: Gynecologic cancer cell panel viability, ATPlite luminescence, 48 h; series mostly up to 57.5 µM
Summary of the method: as §1

OV90 = settings: Gynecologic cancer cell panel viability, ATPlite luminescence, 48 h; series mostly up to 57.5 µM
Summary of the method: as §1

PA-1 = settings: Gynecologic cancer cell panel viability, ATPlite luminescence, 48 h; series mostly up to 57.5 µM
Summary of the method: as §1

SKOV3 = settings: Gynecologic cancer cell panel viability, ATPlite luminescence, 48 h; series mostly up to 57.5 µM
Summary of the method: as §1

Tov-21-G = settings: Gynecologic cancer cell panel viability, ATPlite luminescence, 48 h; series mostly up to 57.5 µM
Summary of the method: as §1

Tov112D = settings: Gynecologic cancer cell panel viability, ATPlite luminescence, 48 h; series mostly up to 57.5 µM
Summary of the method: as §1
Potency means the concentration at half of the fitted maximal effect.

Compound | Potency (CASKI) | Potency (Es-2) | Potency (HeLa) | Potency (Hek293T) | Potency (JEG-3) | Potency (OV90) | Potency (PA-1) | Potency (SKOV3) | Potency (Tov-21-G) | Potency (Tov112D)
Nc1cccc2c1CN(C1CCC(=O)NC1=O)C2=O (stereo not given) | inactive | inactive | inactive | inactive | inactive | inactive | inactive | inactive | inactive | inactive
COC(=O)[C@H](Cc1ccccc1)NC(=O)[C@@H](N)CC(=O)O (H-Asp-Phe-OMe) | inactive | inactive | inactive | inactive | inactive | inactive | inactive | inactive | inactive | inactive
CC(S)C(=O)NCC(=O)O (stereo not given) | inactive | inactive | inactive | inactive | inactive | inactive | inactive | inactive | inactive | inactive
CC(C)c1ccc2oc3nc(N)c(C(=O)O)cc3c(=O)c2c1 | 4.47 µM (active) | 7.08 µM (active) | 7.94 µM (active) | 7.08 µM (active) | 7.94 µM (active) | 6.31 µM (active) | 5.62 µM (active) | 7.08 µM (active) | 5.01 µM (active) | 7.94 µM (active)
COC(=O)N[C@H](C(=O)N[C@@H](Cc1ccccc1)[C@@H](O)CN(Cc1ccc(-c2ccccn2)cc1)NC(=O)[C@@H](NC(=O)OC)C(C)(C)C)C(C)(C)C | inactive | inactive | inactive | inactive | inactive | inactive | inactive | inactive | inactive | inactive
C=CCc1cc(OC)c(O)c(C(=O)NCCO)c1 | inactive | inactive | inactive | inactive | inactive | inactive | inactive | inactive | inactive | inactive
O=C(NCCO[N+](=O)[O-])c1cccnc1 | inactive | inactive | inactive | inactive | inactive | inactive | inactive | inactive | inactive | inactive
COCCCOc1ccnc(CS(=O)c2nc3ccccc3[nH]2)c1C (stereo not given) | inactive | inactive | inactive | inactive | inactive | inactive | inactive | inactive | inactive | inactive
Cc1ccc(S(=O)(=O)NC(=O)NN2CC3CCCC3C2)cc1 (stereo not given) | inactive | inactive | inactive | inactive | inactive | inactive | inactive | inactive | inactive | inactive
COC(=O)C1=C(C)NC(C)=C(C(=O)OC(C)C)C1c1cccc2nonc12 (stereo not given) | inactive | inactive | inactive | inactive | inactive | inactive | inactive | inactive | inactive | inactive
CN1C(C(=O)Nc2ccccn2)=C(O)c2sccc2S1(=O)=O | inactive | inactive | inactive | inactive | inactive | inactive | inactive | inactive | inactive | inactive
C=C(c1ccc(C(=O)O)cc1)c1cc2c(cc1C)C(C)(C)CCC2(C)C | inactive | inactive | inactive | inactive | inactive | inactive | inactive | inactive | inactive | inactive
Clc1ccc(C(Cn2ccnc2)OCc2c(Cl)cccc2Cl)c(Cl)c1 (stereo not given) | inactive | inactive | inactive | inactive | inactive | inactive | inactive | inactive | inactive | inactive
S=c1nc[nH]c2nc[nH]c12 | 2.51 µM (active) | 5.62 µM (active) | 5.62 µM (active) | 15.8 µM (active) | 3.55 µM (active) | 7.08 µM (active) | 3.16 µM (active) | inactive | 3.16 µM (active) | 8.91 µM (active)
O=C(NC(Cc1cc(=O)[nH]c2ccccc12)C(=O)O)c1ccc(Cl)cc1 (stereo not given) | inactive | inactive | inactive | inactive | inactive | inactive | inactive | inactive | inactive | inactive
CC1(C)NC(=O)N(c2ccc([N+](=O)[O-])c(C(F)(F)F)c2)C1=O | inactive | inactive | inactive | inactive | inactive | inactive | inactive | inactive | inactive | inactive
N=C(N=C(N)N)N1CCOCC1 | inactive | inactive | inactive | inactive | inactive | inactive | inactive | inactive | inactive | inactive
Clc1ccc(C(Cn2ccnc2)OCc2ccc(Sc3ccccc3)cc2)c(Cl)c1 (stereo not given) | inactive | inactive | inactive | inactive | inactive | inactive | inactive | inactive | inactive | inactive
